# Measured values published in a collection of fitness landscapes (doi:10.1126/science.1257360).
# The full ranking holds about 140,000 sequences; the median of “enrichment ratio after two sorts for PhoP signalling” is about 0, and the highest 2% start at about 11. The sample holds the highest values, similar sequences and a random draw of the others, so the mix is not that of the screen.
# B1: PhoQ; a variant is named by its letters at X, in order, P23837 (parent)
# chain: MKKLLRLFFPLSLRVRFLLATAAVVLVLSLAYGMVALIGYSVSFDKTTFRLLRGESNLFYTLAKWENNKLHVELPENIDKQSPTMTLIYDENGQLLWAQRDVPWLMKMIQPDWLKSNGFHEIEADVNDTSLLLSGDHSIQQQLQEVREDDDDAEMTHSVAVNVYPATSRMPKLTIVVVDTIPVELKSSYMVWSWFIYVLSANLLLVIPLLWVAAWWSLRPIEALAKEVRELEEHNRELLNPATTRELTSLVRNLNRLLKSERERYDKYRTTLTDLTHSLKTPLXXLQXXLRSLRSEKMSVSDAEPVMLEQISRISQQIGYYLHRASMRGGTLLSRELHPVAPLLDNLTSALNKVYQRKGVNISLDISPEISFVGEQNDFVEVMGNVLDNACKYCLEFVEISARQTDEHLYIVVEDDGPGIPLSKREVIFDRGQRVDTLRPGQGVGLAVAREITEQYEGKIVAGESMLGGARMEVIFGRQHSAPKDE
# Variants of: B1
# Assay: enrichment ratio after two sorts for PhoP signalling (ratio (wild type AVST 3.29)); higher = more functional
# Settings: with PhoP (E. coli)
row,Variant,enrichment ratio
1,FDDD,≤ 0.25
2,AMFM,≤ 0.25
3,PNFI,≤ 0.25
4,KCCR,≤ 0.25
5,RQPM,≤ 0.25
6,IGQV,≤ 0.25
7,GHHN,≤ 0.25
8,PRDV,≤ 0.25
9,SEQG,17.8
10,SQQG,6.66
11,SLQG,≤ 0.25
12,AKQG,≤ 0.25
13,AEQG,≤ 0.25
14,AQQG,12.7
15,HAGM,≤ 0.25
16,HMVE,≤ 0.25
17,VFKE,≤ 0.25
18,HGRI,≤ 0.25
19,FPCA,≤ 0.25
20,GKQD,≤ 0.25
21,KAHY,≤ 0.25
22,TAPI,≤ 0.25
23,AHHY,≤ 0.25
24,NAHY,≤ 0.25

row,Variant,enrichment ratio
1,TAHY,27.1
2,MAHY,20.2
3,NMRM,≤ 0.25
4,NICT,≤ 0.25
5,EQCT,≤ 0.25
6,ANCT,21
7,AHCT,≤ 0.25
8,YACT,0.253
9,RICT,≤ 0.25
10,SNCT,8.8
11,AICT,18
12,AACT,12.4
13,KACT,≤ 0.25
14,AWCT,≤ 0.25
15,AQCT,20.8
16,ALFD,≤ 0.25
17,SHFP,0.324
18,WCTK,≤ 0.25
19,FYGE,≤ 0.25
20,MNPG,≤ 0.25
21,FEMT,3.56
22,ENFC,≤ 0.25
23,SYCA,≤ 0.25
24,EDSI,≤ 0.25

row,Variant,enrichment ratio
1,THNH,16.2
2,QHNH,13.9
3,SHNH,1.34
4,QHNY,27.5
5,NHNH,≤ 0.25
6,QHRI,≤ 0.25
7,QHRH,≤ 0.25
8,QHNS,5.2
9,QHGY,8.42
10,LVRE,≤ 0.25
11,EGNA,≤ 0.25
12,YTYL,≤ 0.25
13,TEWR,6.71
14,NIYL,≤ 0.25
15,KSWS,≤ 0.25
16,TEGM,4.56
17,TEWM,73.1
18,TEWA,38.4
19,TEWS,28.5
20,TEYL,13
21,TEWN,9.81
22,TEWG,3.3
23,TERM,≤ 0.25
24,QHAH,≤ 0.25

row,Variant,enrichment ratio
1,DNQP,≤ 0.25
2,LKHW,≤ 0.25
3,NWHW,≤ 0.25
4,WFMI,≤ 0.25
5,IWYG,≤ 0.25
6,WQRD,≤ 0.25
7,HEYK,≤ 0.25
8,RHGY,≤ 0.25
9,KSWD,≤ 0.25
10,KSWL,≤ 0.25
11,NEAM,≤ 0.25
12,TEWL,21.7
13,QEWD,4.99
14,MEWL,≤ 0.25
15,TEEL,≤ 0.25
16,MEAM,9.82
17,TEGL,13.2
18,TERL,≤ 0.25
19,TEWD,13
20,TEAM,16.4
21,SQYM,≤ 0.25
22,VRMI,≤ 0.25
23,QHIN,≤ 0.25
24,SFID,≤ 0.25

row,Variant,enrichment ratio
1,DARD,≤ 0.25
2,RDIV,≤ 0.25
3,NYWF,≤ 0.25
4,TEWF,22
5,QEWF,≤ 0.25
6,RLCT,≤ 0.25
7,NKEG,≤ 0.25
8,AQVI,18.1
9,AQHE,≤ 0.25
10,ADVE,≤ 0.25
11,AQRA,≤ 0.25
12,ICVI,≤ 0.25
13,AQVA,14.1
14,AIVI,13
15,WIVI,≤ 0.25
16,AQVK,≤ 0.25
17,NQVI,≤ 0.25
18,VHVI,≤ 0.25
19,AQVE,34.1
20,DEDS,≤ 0.25
21,DGNR,≤ 0.25
22,DLTS,≤ 0.25
23,PPKY,≤ 0.25
24,ICPL,≤ 0.25

row,Variant,enrichment ratio
1,KKGI,≤ 0.25
2,DIWR,≤ 0.25
3,HNLR,≤ 0.25
4,AQVS,14
5,AKVE,≤ 0.25
6,KQVS,≤ 0.25
7,VLVI,≤ 0.25
8,EQVS,≤ 0.25
9,NMVI,≤ 0.25
10,AQVC,9.47
11,AQWG,≤ 0.25
12,RIVE,≤ 0.25
13,AMVI,16.3
14,AQVG,12
15,AIVE,12.3
16,DFYH,≤ 0.25
17,PRHA,≤ 0.25
18,KVWY,≤ 0.25
19,KKYK,≤ 0.25
20,ETML,≤ 0.25
21,VRLV,≤ 0.25
22,CFLV,≤ 0.25
23,SGHK,≤ 0.25
24,APLV,≤ 0.25

row,Variant,enrichment ratio
1,NGLV,6.65
2,SGLV,17.9
3,TGLV,12.3
4,VGLV,12.3
5,AGLV,12.7
6,RGLV,≤ 0.25
7,VHLV,≤ 0.25
8,LWQD,≤ 0.25
9,FDMF,≤ 0.25
10,VNQQ,≤ 0.25
11,YCCF,≤ 0.25
12,NGGQ,≤ 0.25
13,MMPC,≤ 0.25
14,LNWD,≤ 0.25
15,VQIE,≤ 0.25
16,QIPP,≤ 0.25
17,NILV,0.722
18,MGLW,≤ 0.25
19,MGLV,15.2
20,GGLV,13.7
21,GYLV,≤ 0.25
22,MGLA,2.09
23,YFRP,≤ 0.25
24,IDDH,≤ 0.25

row,Variant,enrichment ratio
1,FGGG,≤ 0.25
2,FGMI,11.8
3,FGMG,0.824
4,FGMV,16.7
5,FGMS,0.618
6,FGGQ,3.04
7,FGMQ,21.1
8,FGMW,≤ 0.25
9,FGMD,≤ 0.25
10,YKMH,≤ 0.25
11,HWMV,≤ 0.25
12,RAPQ,≤ 0.25
13,ATVM,6.8
14,STPC,≤ 0.25
15,MGHV,2.03
16,RGYF,≤ 0.25
17,MGWI,1.07
18,TGVV,0.277
19,MGVV,15.6
20,MGYF,12.2
21,MGYV,13.4
22,TGYF,1.56
23,MGVA,≤ 0.25
24,MGGS,17.9

row,Variant,enrichment ratio
1,MGVK,≤ 0.25
2,MGWV,6.77
3,MMRA,≤ 0.25
4,DQCN,≤ 0.25
5,MMLA,≤ 0.25
6,ASGS,3.2
7,MTYQ,2.5
8,MGCI,5.38
9,MGCV,14
10,MGKI,≤ 0.25
11,MGGH,20.1
12,MGGQ,2.83
13,MGDI,≤ 0.25
14,MGGA,24.1
15,MGKH,≤ 0.25
16,MGGD,≤ 0.25
17,MGYQ,14
18,MGDS,≤ 0.25
19,SGGC,10.9
20,HITM,≤ 0.25
21,PRMN,≤ 0.25
22,EYFG,≤ 0.25
23,DTNW,≤ 0.25
24,LCAW,≤ 0.25

row,Variant,enrichment ratio
1,IYCG,≤ 0.25
2,MGHF,0.887
3,MGDR,≤ 0.25
4,MGYK,≤ 0.25
5,MGYD,≤ 0.25
6,GGHL,≤ 0.25
7,MGYS,12.2
8,TGHL,7.55
9,TGYS,1.45
10,MGWA,≤ 0.25
11,MGYI,13.6
12,MGHI,19.7
13,MGHL,19.3
14,EVSV,≤ 0.25
15,VKDT,≤ 0.25
16,DASS,≤ 0.25
17,QDGG,≤ 0.25
18,SPTL,≤ 0.25
19,FSTL,4.4
20,NITL,≤ 0.25
21,TMTL,20.9
22,KSTL,≤ 0.25
23,NATL,≤ 0.25
24,GYTL,≤ 0.25

row,Variant,enrichment ratio
1,KATL,≤ 0.25
2,TYTL,15.2
3,TATL,16.3
4,TVTL,15.2
5,RYTL,≤ 0.25
6,AVIL,1.98
7,LGEK,≤ 0.25
8,DFEL,≤ 0.25
9,FLSP,≤ 0.25
10,RASH,≤ 0.25
11,CFTL,15.7
12,CITL,≤ 0.25
13,TGTL,13.5
14,NGTL,≤ 0.25
15,GGTL,5.81
16,CMTL,≤ 0.25
17,FIIG,≤ 0.25
18,YFRE,≤ 0.25
19,YALE,14.7
20,NHLE,≤ 0.25
21,MKLE,≤ 0.25
22,AHLE,12.9
23,HKLE,≤ 0.25
24,KALE,≤ 0.25

row,Variant,enrichment ratio
1,QPLE,≤ 0.25
2,AILE,2.65
3,TKLE,12.7
4,YELE,13.8
5,YEVE,≤ 0.25
6,FTLE,5.91
7,PLTV,≤ 0.25
8,YFSG,≤ 0.25
9,RYRE,≤ 0.25
10,SNND,≤ 0.25
11,GKDT,≤ 0.25
12,PQNK,≤ 0.25
13,KRMQ,≤ 0.25
14,MEMV,14.8
15,AKMG,18.6
16,MEMS,63.4
17,MEHV,14.3
18,MKMV,≤ 0.25
19,YYHV,≤ 0.25
20,AIMG,6.65
21,MTHV,≤ 0.25
22,ADMG,≤ 0.25
23,MKMS,≤ 0.25
24,KKMS,≤ 0.25

row,Variant,enrichment ratio
1,MEMW,≤ 0.25
2,VCGT,≤ 0.25
3,VPIR,≤ 0.25
4,IAQH,≤ 0.25
5,SNQM,9.41
6,RNTT,≤ 0.25
7,NFHF,≤ 0.25
8,RATT,≤ 0.25
9,RPPR,≤ 0.25
10,QKLG,≤ 0.25
11,PTLR,≤ 0.25
12,NSHF,≤ 0.25
13,MEVG,4.29
14,VEMV,27.4
15,MEMG,12.8
16,VEKK,≤ 0.25
17,MKMG,≤ 0.25
18,VEMG,6.39
